Data: paper PMC4336329 (PLoS ONE, 2015)
The campaign covered roughly 310,000 compounds. About 14,000 (4.5%) showed an effect of 50% or more. The effect is printed as a negative number. Many of the other results were omitted from the sample, so strong results are more common in it than they were.

target: human ether-à-go-go-related gene (hERG) potassium channel (human, UniProt Q12809); assay: primary screen, population patch clamp on CHO cells stably expressing hERG; higher = less effect of the substance
Sequence (Q12809 whole entry, looked up): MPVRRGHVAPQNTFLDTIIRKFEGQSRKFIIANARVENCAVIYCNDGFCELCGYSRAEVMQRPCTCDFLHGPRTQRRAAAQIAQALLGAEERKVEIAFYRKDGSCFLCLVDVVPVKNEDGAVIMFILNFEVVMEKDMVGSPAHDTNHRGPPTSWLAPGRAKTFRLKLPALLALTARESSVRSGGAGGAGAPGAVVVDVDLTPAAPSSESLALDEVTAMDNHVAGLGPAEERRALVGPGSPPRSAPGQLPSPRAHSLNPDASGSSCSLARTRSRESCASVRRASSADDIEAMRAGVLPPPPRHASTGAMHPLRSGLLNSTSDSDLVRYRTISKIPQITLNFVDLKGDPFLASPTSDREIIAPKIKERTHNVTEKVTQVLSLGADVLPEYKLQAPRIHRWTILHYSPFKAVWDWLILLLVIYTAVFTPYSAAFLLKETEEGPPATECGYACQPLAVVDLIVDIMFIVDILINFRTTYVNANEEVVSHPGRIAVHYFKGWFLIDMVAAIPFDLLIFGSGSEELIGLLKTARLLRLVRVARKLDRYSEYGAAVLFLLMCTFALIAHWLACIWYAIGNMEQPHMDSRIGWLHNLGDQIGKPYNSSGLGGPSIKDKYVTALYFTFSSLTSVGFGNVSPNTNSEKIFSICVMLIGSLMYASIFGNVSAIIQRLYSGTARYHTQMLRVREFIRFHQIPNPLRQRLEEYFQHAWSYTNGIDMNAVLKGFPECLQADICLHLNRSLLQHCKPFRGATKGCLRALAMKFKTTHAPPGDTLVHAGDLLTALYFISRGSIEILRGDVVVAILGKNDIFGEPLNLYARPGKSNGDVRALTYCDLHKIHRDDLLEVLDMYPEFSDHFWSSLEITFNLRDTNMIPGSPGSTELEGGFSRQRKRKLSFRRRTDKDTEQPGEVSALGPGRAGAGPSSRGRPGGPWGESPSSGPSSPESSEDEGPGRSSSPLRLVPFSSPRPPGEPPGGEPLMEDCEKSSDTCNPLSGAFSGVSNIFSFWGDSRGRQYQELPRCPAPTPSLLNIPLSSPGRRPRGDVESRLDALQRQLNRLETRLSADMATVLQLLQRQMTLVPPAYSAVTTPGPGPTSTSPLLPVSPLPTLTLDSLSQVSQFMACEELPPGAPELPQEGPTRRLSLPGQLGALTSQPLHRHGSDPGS
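Note: peak tail current of the secondary pulse compared with the same well before compound.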

Compound | hERG current change (%, negative = inhibition) at 10uM
Nc1cc(N)nc(SCC(=O)Nc2ccc3c(c2)OCCCO3)n1 | 8.03%
CCOC(=O)C1CCCN(c2c(N3CCOCC3)c(=O)c2=O)C1 (stereo not drawn) | -0.407%
Cc1ccc(/C=C2\SC(=S)N(c3cccnc3)C2=O)cc1 | 18.9%
CCOc1ccc2c(c1)C(c1cccs1)=NNC(c1cccnc1)=N2 | -65.4%
CCCCN=C1CC(C)(C)CC(=O)/C1=C(/O)CCCN1C(=O)c2ccccc2C1=O | -61.4%
CCCCC(NC(C)=O)c1nc2ccccc2[nH]1 (stereo not drawn) | 23.1%
O=S(=O)(c1cccc2nsnc12)N1CCc2ccccc2C1 | -34.8%
CCc1cccc(NC(=O)C2CC2c2ccccc2)c1 (stereo not drawn) | 14.5%
Cc1c(C=C2C(=O)N(C)C(=S)N(C)C2=O)c2ccccc2n1CC(=O)NCC1CCCO1 (stereo not drawn) | 4.95%
O=C(NCCc1nc2ccccc2[nH]1)/C(=C/c1ccc(F)cc1)NC(=O)c1ccco1 | -62.8%
COc1cc(NC(=O)CN(c2ccc(C)cc2)S(=O)(=O)c2c(C)noc2C)cc(OC)c1 | 16.3%
N#C/C(=C\c1ccco1)Sc1nc2ccccc2s1 | 0.525%
CCCCN(C(=O)CNC(=O)c1ccco1)C(C(=O)NC1CCCC1)c1ccc(OC)cc1 (stereo not drawn) | -20.1%
COc1ccc(CN(CC(=O)NCc2ccco2)C(=O)CNS(=O)(=O)c2ccc(C)cc2)cc1 | -63.3%
CCc1ccc(CN(C)C(=O)C2CCC(=O)N(Cc3ccccn3)C2)cc1 (stereo not drawn) | -1.48%
CCOC(=O)c1c(NC(=S)Nc2ccc(OC)cc2)sc2c1CCCCC2 | 12.5%
N#Cc1ccc(Oc2nc(Nc3ccc(F)cc3)nc(N3CCCC3)n2)cc1 | 1.63%
O=C(C1=C[C@H](C2CCCCC2)C[C@H](OCc2ccc(CO)cc2)O1)N1CCN(Cc2ccccc2)CC1 | -67.6%
CCc1cccc(NC(=O)C2CCCN(S(=O)(=O)c3cccnc3)C2)c1 (stereo not drawn) | -5.51%
COc1ccccc1N1CCN(C(=O)CCc2c[nH]c3ccccc23)CC1 | 3.69%
NC(=O)C1CCCN(CC(=O)Nc2ccccc2C(=O)NC2CC2)C1 (stereo not drawn) | -10.7%
COc1cccc(Oc2ccc(S(=O)(=O)N3CCCC3)cc2[N+](=O)[O-])c1 | -57.1%

Compound | hERG current change (%, negative = inhibition) at 10uM
COc1cccc(C(=O)NCCC(=O)NCc2cc(=O)n(C)c(=O)n2C)c1 | 13.9%
CCN1CCN(C(=O)/C=C/c2ccc(F)cc2)CC1 | -43.2%
CCCN1CCC(=O)N([C@H](CN=[N+]=[N-])CC(C)C)CC1 | 3.11%
Cc1nc(Sc2ccc(Cl)cc2)c(C#N)c(C)c1[N+](=O)[O-] | 6.1%
OCc1cc(C(O)CNCCCCCCOCCCCc2ccccc2)ccc1O (stereo not drawn) | -57.9%
CN(C)CCNC(=S)Nc1cccc(Cl)c1 | -27%
COc1cccc(CC2(CO)CCN(Cc3cn(C)nc3C)CC2)c1 | 18.3%
COc1ccc(NC(=O)CSc2nnc(-c3ccccc3)n2Cc2ccco2)cc1OC | -34.6%
O=C(Nc1nc(N2C(=O)c3ccccc3C2=O)n(-c2ccccc2)n1)c1ccc(Cl)cc1 | -7.9%
CSc1ccc(/C=N\Nc2nncn2N)cc1.Cl | 10.9%
CCn1c(SCC(=O)N2CCN(c3ccc(Cl)cc3)CC2)nc2ccccc2c1=O | 8.79%
COC(=O)CCCC(=O)N1CCC(CCC(=O)NCc2ccc(F)cc2)CC1 | -24%
CC1(C)CC(=O)C=C(Nc2cc(-c3ccccc3)[nH]n2)C1 | -11.2%
O=C(NCCc1c[nH]c2ccccc12)c1ccccc1 | 4.79%
O=C(NCCc1ccccc1Cl)C1CCC(=O)N(CCCc2ccccc2)C1 (stereo not drawn) | -34.1%
CCN1CCN(c2c(S(=O)(=O)c3ccc(C)c(C)c3)cnc3ccc(F)cc23)CC1 | -53.4%
Cc1ccc(S(=O)(=O)c2cc3c(=O)n4cccc(C)c4nc3n(Cc3ccncc3)c2=N)cc1 | -40.8%
O=C(Nc1cccc(-c2nc3ccccc3[nH]2)c1)c1ccco1 | -16.9%
O=C(CSc1nnc(Cc2cccs2)n1-c1ccccc1)NC1CCCCC1 | -62.5%
CCc1nnc(NS(=O)(=O)c2ccc(N=Cc3c(C)[nH]n(-c4ccc(Cl)cc4)c3=O)cc2)s1 | 17.7%
COc1cccc(CNC(=O)Cc2c(C(=O)O)[nH]c3ccccc23)c1 | 8.83%
Cc1ccc(S(=O)(=O)NCCCn2ccnc2)cc1C(=O)NC(C)C | -1.56%

Compound | hERG current change (%, negative = inhibition) at 10uM
CCCN1Cc2cccc(C(=O)NCc3ccccc3)c2C1=O | -34.9%
COc1ccc(C(CNC(=O)CSc2ccccc2F)N2CCOCC2)cc1 (stereo not drawn) | 10.7%
Cc1ccn2cc(-c3cccc(NC(=O)c4ccccc4)c3)nc2c1 | -19.6%
O=C(COc1ccc(Br)cc1Cl)NNC(=O)c1ccccc1 | 2.57%
COc1ccc(CN(C)CC(O)COC(c2ccccc2)c2ccccc2)c(OC)c1OC (stereo not drawn) | -76.7%
CC(=O)c1cccc(NC(=O)C2CCN(C(=O)c3ccccc3Cl)CC2)c1 | -0.359%
Cc1ccc(-c2noc(CCC(=O)Nc3ccc4c(c3)OCO4)n2)cc1 | 3.68%
COc1ccc(OCc2cc(C(=O)NC(C)Cc3cnccn3)no2)c(Cl)c1 (stereo not drawn) | -4.5%
Cc1ccc(NC(=O)Cn2c(-c3ccc(F)cc3)cnc2SCC(=O)Nc2c(C)cccc2C)cc1 | 16%
COc1cc(N)ccc1NC(=O)c1cc2ccccc2o1 | 13.1%
CCOC(=O)N1CCN(C(=O)C(NC(=O)c2ccc(CC)cc2)C(C)C)CC1 (stereo not drawn) | -19.5%
Cc1cc(C)nc(Nc2nc(C)c3cc4c(cc3n2)OCO4)n1 | -3.78%
CCN1CCN(c2cc(C)c3cc(NC(=O)c4ccncc4)ccc3n2)CC1 | -21.4%
Cn1c(CCC(=O)OCC(=O)Nc2ccc(Oc3ccccc3)cc2)nc(=O)c2ccccc21 | -53.3%
O=C(CN1CCOc2ccccc21)N1CCC(Cc2ccccc2)CC1 | -26.3%
COCCn1c(-c2ccc(F)cc2)nc2cccnc21 | 12.1%
O=C(COC(=O)c1cc[n+]([O-])cc1)Nc1ccc(Cl)cc1[N+](=O)[O-] | 15.6%
COc1ccc2c(c1)sc(N)[n+]2Cc1cc(C)cc2cccnc12.[Br-] | -74%
NC(CO)(CO)CO.O=C(c1ccccc1)c1ccc2n1CCC2C(=O)O (stereo not drawn) | -3.5%
CC1CCCC(C)N1CCCNC(=O)C1CCCN(c2ncnc3c2nc2n3CCCCC2)C1 (stereo not drawn) | 8.21%
CN(C)C=O.O=C(Nc1cccc(S(=O)(=O)NC2=NCCCCC2)c1)c1cc(-c2ccco2)nc2ccccc12 | 19.7%
CCOc1ccc2[nH]c(=O)c(CN(Cc3ccccc3)C(=O)N3CCCC3)cc2c1 | 9.28%

Compound | hERG current change (%, negative = inhibition) at 10uM
COc1ccc(N2CCc3c(C)nc4c(OC)cc(OC)cc4c32)c(OC)c1 | -75.3%
COc1cc(CN2CCN(CC#Cc3ccccc3)CC2CCO)cc(OC)c1 (stereo not drawn) | -1.09%
Br.O=C(CN1CCSC1=NCc1ccccc1)c1ccc(Cl)c(Cl)c1 | -17.7%
C=CCn1c(=O)/c(=C/c2ccc(Cl)cc2)s/c1=C(/C#N)c1nnc2n1CCCCC2 | -43%
CSc1nc2c(cc1C#N)CCCCC2 | 7.65%
O=C(NCc1ccc(F)cc1)c1ccncc1 | 13.7%
COc1ccc(C(=O)OCC[N+]2(C)CCOCC2)cc1.[I-] | 13.6%
Cn1ccnc1/C(=N\NC(=O)c1ccc(O)cc1)c1cccc([N+](=O)[O-])c1 | -22.7%
Cc1ccc(CSCc2ccc(C(=O)O)o2)cc1 | 21.8%
COc1ccc(C(=O)C2CCCN(C(=O)c3cc(C(C)C)no3)C2)cc1F (stereo not drawn) | -56.9%
CN(C)C1=NCCN1CC1CCCCCC1 | -3.28%
COc1cccc(NC(=O)CN(C)C(C)C(=O)Nc2ccc(S(=O)(=O)N3CCCC3)cc2)c1 (stereo not drawn) | -0.933%
Cc1ccc(C(=O)NCCNC(=O)c2ccccn2)cc1 | 12.9%
O=C1C=C(/C=C/c2ccccc2)C[C@@H](c2ccc3c(c2)OCO3)C1 | 20%
COc1cccc(-n2nnnc2SCC(=O)NCCc2ccccc2)c1 | -20.8%
O=C(C1CCN(Cc2cccs2)CC1)N1CCN(Cc2ccc3c(c2)OCO3)CC1.O=C(O)C(=O)O | -14.5%
O=C1c2ccccc2C2(c3ccccc3)NCCN12 (stereo not drawn) | 5.86%
CCOc1ccccc1C(=O)N1CCC(n2nnc3cc(C(F)(F)F)ccc32)CC1 | -60%
O=C(C1=C[C@H](C2CC2)C[C@H](OCCCCO)O1)N1CCN(Cc2ccccc2)CC1 | -12.5%
CC(OC(=O)c1cccs1)C(=O)NCc1ccc2c(c1)OCO2 (stereo not drawn) | 15.4%
CCc1cc(Cn2nc(-c3ccccc3)cc2C(=O)NCCOC)on1 | -9.96%
